Values joined by “and” are separate entries in the source; they are usually repeats but may differ in a detail not shown here. Identical values can stand only once. Results filed as inconclusive are left out. The source holds several records for some structures; these can differ, active in one and inactive in another. Active and inactive are the calls of the source. Unless noted, calls come from the whole dose curve; as a rule, active = well fitted curve in the direction sought with a large enough effect in the repeat runs; inconclusive = weak or mixed curves; inactive = no such curve, though single readings can be large; an effect the other way counts as inactive or inconclusive.
Columns and labels:
[1] = qHTS assay to identify small molecule agonists of the hypoxia (HIF-1) signaling pathway - cell viability counter screen (AID 1224844; calls by dose curve; note: nearly all actives have a fitted effect of over 50% in size; note: potency is the fitted concentration of half-maximal effect)
Procedure, shortened: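 Multiplexed with the HRE beta-lactamase assay, this viability read used CellTiter-Glo luminescence (30 min, RT) on HRE-bla ME-180 cells treated 17 hrs with compounds in 0.5% dialyzed FBS medium.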

[2] = qHTS assay to identify small molecule agonists of H2AX (AID 1224845; active = well fitted activation curve with a large enough effect in the signal ratio in the repeat runs, not every such curve was filed as active; the % refers to the signal ratio)
Procedure, shortened: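 Phospho-H2AX Ser139 measured by HTRF (ex 320 nm; em 665 and 620 nm) after 24 hr antibody incubation. Compounds, 15 concentrations, 0.76% DMSO, were applied to CHO-K1 cells for 3hr at 37C before lysis.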

[3] = qHTS assay to identify small molecule agonists of the hypoxia (HIF-1) signaling pathway (AID 1224846; active = well fitted activation curve with a large enough effect in the signal ratio in the repeat runs, not every such curve was filed as active; the % refers to the signal ratio)
Procedure, shortened: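 Hypoxia-pathway activation was scored as increased beta-lactamase from an HRE-controlled reporter in ME-180 cells; plated at 2,000 cells per well with 0.5% dialyzed FBS, they were exposed 17 hrs to compounds and then given CCF4-AM.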

[4] = qHTS assay to identify small molecule agonists of H2AX - cell viability counter screen (AID 1224847; calls by dose curve;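 note: wild-type CHO-K1 cells; top concentration of the series differs between compounds; nearly all actives have a fitted effect of over 30% in size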)
Procedure, shortened: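 After overnight plating of 1000 CHO-K1 cells per well, a 15-concentration compound series was applied for 3 hr at 37C. Luminescence from CellTiter-Glo, read following 30 min at room temperature, reflected cell viability.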

[5] = qHTS RealTime-Glo MT Cell Viability Assay in HepG2 cells - 24 hour (AID 1224867); note: nearly all actives have a fitted effect of over 50% in size
Procedure, shortened: (§1)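 HepG2 cells (600/well) were dispensed with RealTime-Glo reagents, incubated 5 h at 37 °C, then treated with compounds in DMSO for up to 40 h. Nonlytic NanoLuc luminescence reflecting viable cells was read at each stated time point.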

[6] = qHTS RealTime-Glo MT Cell Viability Assay in HEK293 cells - 32 hour (AID 1224868); note: nearly all actives have a fitted effect of over 50% in size; note: potency is the fitted concentration of half-maximal effect
Procedure, shortened: (§2)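 HEK293 cells seeded with NanoLuc/prosubstrate reagent, rested 5 h at 37 C, then dosed and kept at 37 C up to 40 h. Nonlytic real-time luminescence from viable cells read at 0, 8, 16, 24, 32 and 40 h.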

[7] = A CellTox Green Cytotoxicity Assay to monitor cytotoxicity in HEK293 cells - 0 hour (AID 1224869); note: nearly all actives have a fitted effect of over 50% in size
Procedure, shortened: (§3)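 Seeding of HEK293 cells together with cytotoxicity dye preceded a 5 h incubation at 37 C/5% CO2. Test compounds in DMSO were then added and fluorescence monitored across 40 h.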

[8] = qHTS RealTime-Glo MT Cell Viability Assay in HepG2 cells - 40 hour (AID 1224870); note: nearly all actives have a fitted effect of over 50% in size
Procedure, shortened: (§4)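 Real-time viability: cells seeded at 600 per well together with NanoLuc and cell-permeant prosubstrate, compounds added after 5 h incubation. Luminescence tracked at 0, 8, 16, 24, 32 and 40 h of exposure.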

[9] = qHTS RealTime-Glo MT Cell Viability Assay in HEK293 cells - 16 hour (AID 1224872); note: nearly all actives have a fitted effect of over 50% in size; note: potency is the fitted concentration of half-maximal effect
Procedure, shortened: as §2

[10] = qHTS RealTime-Glo MT Cell Viability Assay in HepG2 cells - 8 hour (AID 1224873); note: nearly all actives have a fitted effect of over 55% in size
Procedure, shortened: as §4

[11] = qHTS RealTime-Glo MT Cell Viability Assay in HEK293 cells - 40 hour (AID 1224874); details: RealTime-Glo luminescence; max response: stronger effect = lower value; note: nearly all actives have a fitted effect of over 50% in size; note: potency is the fitted concentration of half-maximal effect
Procedure, shortened: (§5)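 Tox21 screen in HEK293 using RealTime-Glo MT chemistry, with cells and reagent co-dispensed. Luminescence proportional to viable cell number was captured at intervals during 40 h compound exposure at 37 C.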

[12] = A CellTox Green Cytotoxicity Assay to monitor cytotoxicity in HepG2 cells - 16 hour (AID 1224876); note: nearly all actives have a fitted effect of over 45% in size; note: potency is the fitted concentration of half-maximal effect
Procedure, shortened: (§6)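 Nonlytic assay: viable cells exclude the dye, so fluorescence scales with cell death. HepG2 at 600 cells/well, compounds added after 5 h, signal read across 40 h.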

[13] = qHTS RealTime-Glo MT Cell Viability Assay in HepG2 cells - 32 hour (AID 1224877); note: nearly all actives have a fitted effect of over 55% in size
Procedure, shortened: as §1

[14] = A CellTox Green Cytotoxicity Assay to monitor cytotoxicity in HepG2 cells - 24 hour (AID 1224878); note: nearly all actives have a fitted effect of over 45% in size; note: potency is the fitted concentration of half-maximal effect
Procedure, shortened: as §6

[15] = A CellTox Green Cytotoxicity Assay to monitor cytotoxicity in HepG2 cells - 40 hour (AID 1224879); note: nearly all actives have a fitted effect of over 40% in size; note: potency is the fitted concentration of half-maximal effect
Procedure, shortened: as §6

[16] = qHTS assay to identify small molecule antagonists of the estrogen related receptor (ERR) signaling pathway from Tox21 library (AID 1224848); note: nearly all actives have a fitted effect of over 50% in size
Procedure, shortened: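 Reading was by luminescence 30 min after ONE-Glo addition. Before that, ERR cells at 2,000 per well had rested 6 h at 37 C/5% CO2 and then received pin-tooled compounds in DMSO for 18 h at 37 C.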

[17] = qHTS assay to identify small molecule agonists of the estrogen related receptor (ERR) signaling pathway from Tox21 library (AID 1224849; calls by dose curve; note: nearly all actives have a fitted effect of over 15% in size); details: ERR reporter cell line, ONE-Glo luciferase, 18 h
Procedure, shortened: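 Six hours post-seeding at 37 C/5% CO2, ERR cells receive DMSO-solubilised compounds; after 18 h at 37 C, ONE-Glo reagent is applied and luminescence recorded.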

[18] = A CellTox Green Cytotoxicity Assay to monitor cytotoxicity in HEK293 cells - 40 hour (AID 1224871); note: nearly all actives have a fitted effect of over 45% in size
Procedure, shortened: as §3

[19] = A CellTox Green Cytotoxicity Assay to monitor cytotoxicity in HEK293 cells - 24 hour (AID 1224875); note: nearly all actives have a fitted effect of over 45% in size
Procedure, shortened: as §3

[20] = qHTS RealTime-Glo MT Cell Viability Assay in HEK293 cells - 0 hour (AID 1224880)
Procedure, shortened: as §5
% is set by controls: 0 for no effect and ±100 for the full control effect.

c1ccc2c(c1)Oc1ccccc1S2
inactive: Potency [1] | outcome [2] | Potency [3] | Potency [4] | Potency [5] | Potency [6] | Potency [7] | Potency [8] | Potency [9] | Potency [10] | max response [11] -19.5% and -6.23% | Potency [12] | Potency [13] | Potency [14] | Potency [15]

O=C=Nc1ccc(Cc2ccc(N=C=O)cc2)cc1
inactive: Potency [1] | outcome [2] | Potency [4] | Potency [16] | activity change, positive = activation ([17]; at 42.5 µM (top of the series)) 2.14% | activity change, positive = activation ([17]; at 92.4 µM (top of the series)) -19.6% | Potency [5] | Potency [6] | Potency [7] | Potency [8] | Potency [18] | Potency [9] | Potency [10] | max response [11] -12.4% and 1.24% | Potency [19] | Potency [13] | Potency [14] | Potency [15] | Potency [20]

Cc1c(OCC(F)(F)F)ccnc1CS(=O)c1nc2ccccc2[nH]1 (stereo unspecified)
active: activity change, positive = activation ([17]; at 42.5 µM (top of the series)) -8.69% | Potency [6] 19.5 µM and 10.7 µM | Potency [9] 19.5 µM and 23.9 µM | Potency [11] 21.9 µM and 10.7 µM
inactive: Potency [1] | outcome [2] | Potency [4] | Potency [16] | activity change, positive = activation ([17]; at 92.4 µM (top of the series)) -7.88% | Potency [5] | Potency [7] | Potency [8] | Potency [18] | Potency [10] | Potency [19] | Potency [12] | Potency [13] | Potency [14] | Potency [15] | Potency [20]

C=C(C)C1CC=C(C)CC1 (stereo unspecified)
inactive: Potency [1] | outcome [2] | Potency [3] | Potency [4] | Potency [5] | Potency [6] | Potency [7] | Potency [8] | Potency [18] | Potency [9] | Potency [10] | max response [11] 1.72% and 5.41% | Potency [19] | Potency [12] | Potency [13] | Potency [14] | Potency [15] | Potency [20]

C[Si](C)(C)O[Si](C)(C)C
inactive: Potency [1] | outcome [2] | Potency [3] | Potency [4] | Potency [5] | Potency [6] | Potency [7] | Potency [8] | Potency [18] | Potency [9] | Potency [10] | max response [11] -0.246% and 0.761% | Potency [19] | Potency [12] | Potency [13] | Potency [14] | Potency [15] | Potency [20]

CCCCC(CC)COC(=O)c1ccc(N(C)C)cc1 (stereo unspecified)
inactive: Potency [1] | outcome [2] | Potency [3] | Potency [4] | Potency [5] | Potency [6] | Potency [7] | Potency [8] | Potency [9] | Potency [10] | max response [11] -14.3% and -13.1% and -14.9% | Potency [19] | Potency [13] | Potency [14] | Potency [15]

CC1=CCC(C(C)(C)O)CC1 (stereo unspecified)
inactive and 21.9 µM (active): Potency [14] | Potency [15]
inactive: Potency [1] | outcome [2] | Potency [3] | Potency [4] | Potency [5] | Potency [6] | Potency [7] | Potency [8] | Potency [18] | Potency [9] | Potency [10] | max response [11] 3.53% and 0% | Potency [19] | Potency [13] | Potency [20]
inactive and 19.5 µM (active): Potency [12]

c1ccncc1
inactive: Potency [1] | outcome [2] | Potency [3] | Potency [4] | Potency [5] | Potency [6] | Potency [7] | Potency [8] | Potency [9] | Potency [10] | max response [11] 5.95% and 4.64% | Potency [19] | Potency [12] | Potency [13] | Potency [14] | Potency [15]

Oc1ccc(O)cc1
inactive: Potency [1] | Potency [5] | Potency [7] | Potency [8] | Potency [18] | Potency [10] | Potency [19] | Potency [13] | Potency [14] | Potency [15] | Potency [20]

Brc1cc(Oc2cc(Br)c(Br)c(Br)c2Br)c(Br)c(Br)c1Br
inactive: Potency [3] | Potency [4] | Potency [5] | Potency [6] | Potency [7] | Potency [8] | Potency [18] | Potency [9] | Potency [10] | max response [11] -1.03% and -0.229% | Potency [19] | Potency [13] | Potency [14] | Potency [15] | Potency [20]
49.2 µM (active) and inactive: Potency [1]
